Test [1] relates to Human papillomavirus type 1a protein E7 (residues 44-93). Description: HPV1a E7 fragment binders on microarrays, primary screen, biochemical, small-molecule microarray, residues 44-93, 635 nm fluorescence (AID 1108).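 Note: E7 fragment applied at 1 µg/mL in TBST for 1 h at 4 C; score combines spot fluorescence with its signal to noise ratio.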 The note with it: small-molecule microarray binding, fluorescence 635 nm; higher = more signal.
Test [2] in a line: modulators of HCV replicon luciferase signal, primary screen, HCV replication inhibitor project, Huh7 cells, luciferase reporter (AID 1109).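 Note: huh7 hepatoma cells harbouring a luciferase neomycin HCV replicon reporter; luciferase luminescence as measure of HCV replicon replication; test concentration not given here.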 The conditions noted are these: 48 h, higher = more signal.
The target of test [3] is Left-right determination factor 2 (Homo sapiens) (UniProt O00292). Nature of the test: LEFTY2 binders on small-molecule microarrays, primary screen, biochemical, small-molecule microarray, 635 nm fluorescence scan (AID 1110). The note with it: LEFTY2 binding, higher = more signal.
Chain of Left-right determination factor 2 (Homo sapiens) (O00292 whole entry, looked up): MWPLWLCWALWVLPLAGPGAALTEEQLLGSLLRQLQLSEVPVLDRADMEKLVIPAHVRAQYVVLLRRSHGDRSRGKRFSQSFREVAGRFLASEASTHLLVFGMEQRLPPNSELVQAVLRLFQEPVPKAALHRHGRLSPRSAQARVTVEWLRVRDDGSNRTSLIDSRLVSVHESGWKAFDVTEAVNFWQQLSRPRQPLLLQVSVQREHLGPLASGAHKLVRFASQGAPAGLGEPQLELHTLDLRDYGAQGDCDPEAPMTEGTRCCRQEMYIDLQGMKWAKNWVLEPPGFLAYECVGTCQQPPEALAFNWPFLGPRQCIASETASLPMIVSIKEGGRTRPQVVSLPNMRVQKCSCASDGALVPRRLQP
Test [4] deals with Calmodulin-1 (Homo sapiens) (UniProt P0DP23). Nature of the test: CALM1 binders on microarrays, EGTA buffer, profiling panel, biochemical, small-molecule microarray, Cy5-labelled CALM1 (AID 1111).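 Note: labelled calmodulin applied in Tris saline Tween buffer holding calcium plus EGTA and DTT.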 The note with it: Cy5-CALM1 binding fluorescence, higher = more signal.
Test [5] has the same target. Nature of the test: calcium-bound CALM1 binders on microarrays, profiling panel, artefact control for SMM control-protein annotation, biochemical, small-molecule microarray, Cy5-labelled CALM1, plus calcium (AID 1112).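 Note: score merges spot fluorescence with signal to noise from triplicate slides.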 The conditions noted are these: Cy5-CALM1 binding fluorescence, higher = more signal.
The nature of test [6]: small-molecule microarray binders of probe aWnt5a, primary screen, biochemical, biotinylated probe, 635/667 nm fluorescence (AID 1113).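 Note: score merges 667 nm fluorescence intensity with signal-to-noise per printed feature.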 The note with it: higher = more signal.
Test [7] is described as follows: small-molecule microarray binders of probe aShh, primary screen, biochemical, biotinylated probe, 635/667 nm fluorescence (AID 1114).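 Note: probe is biotin-labelled aShh protein from a stem cell growth factor screen; measures binding of labelled protein to compounds printed on the slide; score merges feature fluorescence at 667 nm with signal-to-noise.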 The note with it: higher = more signal.
The nature of test [8]: small-molecule microarray binders of probe aNog, primary screen, biochemical, biotinylated probe, 635/667 nm fluorescence (AID 1115).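 Note: probe is biotinylated aNog protein used at 0.15 µg/mL for 1 h at 4 C; z-score combines 667 nm fluorescence of each spot with its signal to noise.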 The conditions noted are these: higher = more signal.
Test [9] has as its target Torsin-1A-interacting protein 1 (Homo sapiens) (UniProt Q5JTV8). Description: LAP1 binders from COS7 cell lysate, primary screen, small-molecule microarray, 635/667 nm fluorescence (AID 1116). The note with it: COS7-hLAP1 lysate binding, 635 nm fluorescence, higher = more signal.
Test [10] concerns the target Alpha-bungarotoxin (Bungarus multicinctus) (UniProt P60615). Description: alpha-bungarotoxin binders on microarray, profiling panel, artefact control for SMM control protein annotation, biochemical, small-molecule microarray, Alexa647 label, 635/667 nm fluorescence (AID 1117). The conditions noted are these: alpha-BTX-A647 binding fluorescence, higher = more signal.

Chain of Alpha-bungarotoxin (Bungarus multicinctus) (P60615 whole entry, looked up): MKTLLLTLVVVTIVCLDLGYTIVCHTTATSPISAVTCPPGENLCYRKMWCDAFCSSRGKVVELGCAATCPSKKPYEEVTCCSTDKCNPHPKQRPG
Chain of Torsin-1A-interacting protein 1 (Homo sapiens) (Q5JTV8 whole entry, looked up): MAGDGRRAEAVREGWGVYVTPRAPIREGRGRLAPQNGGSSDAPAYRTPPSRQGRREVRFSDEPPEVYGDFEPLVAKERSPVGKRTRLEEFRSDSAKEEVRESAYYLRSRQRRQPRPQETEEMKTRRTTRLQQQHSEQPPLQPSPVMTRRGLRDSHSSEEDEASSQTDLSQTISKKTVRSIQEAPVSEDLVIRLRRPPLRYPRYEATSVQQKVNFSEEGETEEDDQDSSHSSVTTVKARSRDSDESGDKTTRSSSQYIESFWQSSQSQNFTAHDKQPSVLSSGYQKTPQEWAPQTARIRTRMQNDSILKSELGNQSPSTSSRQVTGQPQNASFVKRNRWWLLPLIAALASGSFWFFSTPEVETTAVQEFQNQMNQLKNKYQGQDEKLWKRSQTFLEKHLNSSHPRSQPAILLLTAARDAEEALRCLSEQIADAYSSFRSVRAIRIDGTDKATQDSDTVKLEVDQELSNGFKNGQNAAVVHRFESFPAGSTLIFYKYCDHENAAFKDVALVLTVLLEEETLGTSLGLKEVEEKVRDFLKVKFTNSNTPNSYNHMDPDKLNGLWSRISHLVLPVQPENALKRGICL

On to `CCOC(=O)NN=C1C[C@@H](O)[C@@H](O)[C@@H]2[C@@H]3C(=O)N(CC)C(=O)[C@@H]3CC[C@@H]12`, for which the composite z-score in test [1] was 0.788; in test [3] it was 0.651; in test [4], -0.21; in test [5], -0.264; in [6] it was -0.118; in test [7] it was -0.0977. For the same molecule, the results for the composite z-score in [8], in test [9] and in [10] were -0.213, 0.197 and 0.595, respectively. In [2], this molecule gave a z-score of -0.161.
On to `CO[C@H]1COC(=O)[C@@H]2CCCN2C(=O)[C@@H](C)COC(=O)CC=C[C@@H]1C`, for which the composite z-score in test [1] was -1.03; in [3], 1.2; in test [4], 0.212; in [5] it was -0.823; in test [6], -0.13; in test [7], -0.0793. For the same molecule, the composite z-score is -0.0209 in test [8], 0.626 in test [9] and -1.16 in test [10]. The z-score in test [2] was -0.496.
`C#CCCCON=C1C[C@@H](O)[C@@H](O)[C@@H]2[C@@H]3C(=O)N([C@@H](C)c4ccccc4)C(=O)[C@@H]3CC[C@H]12`: the composite z-score in test [1] was 0.207; in test [3], 0.45; in [4] it was 0.0505; in test [5] it was -0.602; in [6] it was 0.0354; in test [7] it was 0.0796. Also, the composite z-score was -0.285 in test [8], 0.418 in test [9] and 0.375 in [10]. For the same molecule, the z-score in test [2] is -0.638.
With `C[C@H]1Cc2c(-c3ccccc3)nc3c(c2CO1)CN(CCOc1ccccc1)CC3`, the composite z-score in test [1] is 1.33; in test [3] it was 0.945; in test [4], 0.491; in [5], -0.416; in test [6], -0.0203; in test [7], 0.147. Besides, the figures for the composite z-score in test [8], in test [9] and in [10] were -0.0172, 0.0704 and 0.269, respectively. Also, the z-score in [2] was -0.56.
With `COCC1=C2[C@@H](CCc3ccccc3)OB(O)C[C@@H]2n2c(=O)n(-c3ccccc3)c(=O)n2C1`, the composite z-score is -0.289 in test [1]; 0.26 in test [3]; -0.455 in test [4]; -0.438 in test [5]; -0.158 in test [6]; -0.304 in [7]. The composite z-score was -0.213 in test [8], 0.152 in test [9] and -0.148 in test [10]. In test [2], the z-score is 0.332.
With `CC(C)CON=C1C[C@@H](O)[C@@H](O)[C@@H]2[C@@H]3C(=O)N(Cc4ccccc4)C(=O)[C@@H]3CC[C@@H]12`, the composite z-score was 0.673 in test [1]; 0.409 in test [3]; -0.312 in test [4]; -0.475 in [5]; -0.0792 in test [6]; -0.365 in [7]. Besides, the composite z-score was -0.321 in test [8], 0.0394 in test [9] and -0.102 in [10]. In test [2], this molecule gave a z-score of -0.19.
With `COC(=O)[C@@H]1CC[C@H](C)[C@@H](c2ccc(C)cc2)N1C(=O)c1ccc(C=NOC(C)CN2CCCCc3nc(C)c(C)cc32)cc1` (stereo not given in full), the composite z-score in test [1] was -0.278; in test [3], 0.359; in test [4], -0.0385; in test [5], 0.076; in test [6], 0.0437; in [7], 0.0893. Further, the values for the composite z-score in test [8], in [9] and in [10] were 0.0274, 0.652 and 0.709, respectively. In test [2], this molecule came in with a z-score of -3.62.
For the molecule `CO[C@H]([C@@H](C)[C@H](OC)c1ccccc1)[C@H](C)[C@@H](OC)[C@H](C)C(C)=O`, the composite z-score was -0.431 in test [1]; 0.402 in test [3]; -1.1 in [4]; -0.0474 in [5]; 0.0101 in [6]; -0.367 in [7]. Further, the composite z-score was -0.0286 in test [8], -0.482 in test [9] and -0.847 in [10]. The molecule also showed a z-score in test [2] of 1.14.
Turning to `CC(CCN1CCCCc2nc(C)c(C)cc21)=NOC(C)CN1CCCc2nc(C)c(C)cc21` (stereo not given), the composite z-score in [1] is 1.2; in [3] it was 1.12; in test [4], 1.09; in test [5], -0.573; in test [6], 0.298; in test [7], 1.25. Besides, the composite z-score came out at 0.578 in [8], 1.13 in [9] and 2.07 in test [10]. For the same molecule, the z-score in test [2] was -0.974.
Turning to `CCCNC(=O)OC[C@H]1O[C@H](CCON=CC[C@@H]2C=C[C@H](OC(C)=O)[C@@H](COC(C)=O)O2)C=C[C@@H]1Oc1ccc(OC)cc1`, the composite z-score in test [1] is 0.791; in test [3], 0.667; in test [4] it was -0.625; in test [5], -0.867; in test [6], -0.0718; in [7], -0.442. Besides, the composite z-score is -0.267 in [8], 0.444 in [9] and 0.945 in test [10]. The molecule also yielded a z-score in [2] of 0.0229.
With `C#CCCCON=C1C[C@@H](O)[C@@H](O)[C@@H]2[C@@H]3C(=O)N(Cc4ccccc4)C(=O)[C@@H]3CC[C@H]12`, the composite z-score is 0.154 in test [1]; 0.451 in [3]; -0.0441 in test [4]; -0.273 in [5]; -0.154 in [6]; -0.138 in test [7]. Moreover, the composite z-score is -0.0245 in test [8], 0.28 in test [9] and 0.234 in [10]. The molecule further gave a z-score in test [2] of -1.08.
As for `CN1C(=O)C2C=CC(C(O)c3ccc(Br)cc3)N(N(c3ccccc3)c3ccccc3)C2C1=O` (stereo not given), the composite z-score in test [1] was 0.962; in [3], -0.0937; in [4], 1.16; in test [5], 0.428; in test [6] it was 0.0873; in test [7], 0.0639. For the same molecule, the composite z-score in test [8] stood at 0.654; in test [9], 0.513; in test [10] it was 1.12. In test [2], this molecule showed a z-score of -1.01.
As to `CC(=O)OC[C@H]1O[C@H](CCON=C(C)CCC(=O)OC[C@H]2O[C@H](C#Cc3ccccc3)C=C[C@@H]2Oc2ccc(C)cc2)C=C[C@@H]1OC(C)=O`, the composite z-score in test [1] is -0.187; in test [3], 0.977; in [4], -0.367; in test [5], -0.5; in test [6], -0.131; in [7], -0.138. The composite z-score in test [8] is -0.423; in test [9] it was 0.245; in [10], 1.24. This molecule also returned a z-score in [2] of -0.0572.
